Rows were chosen to be rich in hits. Some 6.3% of all compounds tested hit in one or more screens of this group.
TIM10 inh: inhibits growth of TIM10 yeast strain; AID 463195; S. cerevisiae TIM10 strain growth, BacTiter-Glo luminescence, 24 h; inhibition, % at 10 µM; actives 1.4% (n = 330,000);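 active = inhibition of 40% or more at the single tested concentration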;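 note: wild-type TIM10 isogenic control strain grown at permissive 25 °C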
MPTP block: blocks calcium-induced mitochondrial swelling | isolated mouse mitochondria, Ca2+ swelling absorbance, 30 min | inhibition, % at 10 µM | actives 1.4% (n = 360,000);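 active = inhibition of 50% or more, scaled per plate between neutral and stimulator controls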
tim23-1 inh: growth inhibitors of tim23-1 mutant yeast. S. cerevisiae tim23-1 growth, BacTiter-Glo luminescence, 24 h. inhibition, % at 20 µM. actives 1.3% (n = 330,000). AID 463212;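 active = growth inhibition of the mutant yeast at or above 50%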;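 note: temperature-sensitive mutant grown at 25 °C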
Mdm2 MdmX PPI: disrupts the human Mdm2-MdmX interaction | SaOS-2 split-luciferase Mdm2/MdmX complementation, luminescence | inhibition, % at 8 µM | actives 3% (n = 330,000) | AID 485346;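 active = inhibition of at least 50% at 8 µM in the primary screen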
Target sequence (O15151 whole entry, looked up): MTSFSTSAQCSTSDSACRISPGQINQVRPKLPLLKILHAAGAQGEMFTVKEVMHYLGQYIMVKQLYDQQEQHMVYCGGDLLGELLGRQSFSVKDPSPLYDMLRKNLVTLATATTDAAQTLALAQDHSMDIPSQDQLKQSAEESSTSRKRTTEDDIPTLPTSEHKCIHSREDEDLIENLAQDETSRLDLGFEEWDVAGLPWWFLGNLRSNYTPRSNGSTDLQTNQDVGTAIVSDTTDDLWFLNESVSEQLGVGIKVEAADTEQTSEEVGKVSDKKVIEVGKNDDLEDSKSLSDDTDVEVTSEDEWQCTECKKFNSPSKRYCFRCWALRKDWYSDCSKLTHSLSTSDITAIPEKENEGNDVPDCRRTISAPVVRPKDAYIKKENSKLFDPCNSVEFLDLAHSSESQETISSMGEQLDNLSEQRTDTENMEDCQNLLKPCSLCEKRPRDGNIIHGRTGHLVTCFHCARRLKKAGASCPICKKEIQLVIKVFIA
Target sequence (Q00987 whole entry, looked up): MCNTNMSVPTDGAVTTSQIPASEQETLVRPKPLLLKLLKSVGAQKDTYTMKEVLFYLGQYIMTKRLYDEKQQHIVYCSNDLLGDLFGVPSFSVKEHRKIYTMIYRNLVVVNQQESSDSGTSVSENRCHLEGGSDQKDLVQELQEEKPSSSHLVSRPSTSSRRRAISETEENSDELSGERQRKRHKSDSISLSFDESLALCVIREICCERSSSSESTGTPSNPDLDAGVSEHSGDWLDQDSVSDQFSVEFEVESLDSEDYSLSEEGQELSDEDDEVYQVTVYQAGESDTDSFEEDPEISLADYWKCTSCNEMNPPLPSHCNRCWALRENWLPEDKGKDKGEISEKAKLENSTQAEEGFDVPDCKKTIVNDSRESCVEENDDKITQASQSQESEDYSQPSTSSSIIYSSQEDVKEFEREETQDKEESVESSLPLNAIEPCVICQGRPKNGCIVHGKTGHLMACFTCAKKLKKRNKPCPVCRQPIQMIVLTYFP
tim10-1 inh: inhibits growth of tim10-1 mutant yeast; inhibition, % at 20 µM; actives 2.2% (n = 330,000); S. cerevisiae tim10-1 ts strain growth, BacTiter-Glo, 24 h;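 active = inhibition of at least 40%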;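 note: mutant grown at 25 °C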
tim10-1 conf: tim10-1 yeast growth inhibition, confirmed; shares compounds with tim10-1 inh; S. cerevisiae tim10-1 ts strain growth, BacTiter-Glo, 24 h; inhibition, % at 20 µM; actives 56% (n = 7,400); AID 463213;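 active = inhibition of yeast growth at or above a set limit in either of two repeat tests at 20 µM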;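 note: tim10-1 mutant grown at permissive 25 °C to find synthetic lethal compounds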
TIM10 conf: confirmation of TIM10 yeast growth inhibitors | shares compounds with TIM10 inh | S. cerevisiae tim10 strain growth, BacTiter-Glo luminescence, 24 h | inhibition, % at 10 µM | actives 63% (n = 4,600);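 active = inhibition of yeast growth at or above a set limit in either of two replicates at 10 µM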; note: this counterscreen used the strain with wild-type TIM10
tim23-1 confirm: confirmation of tim23-1 mutant yeast growth inhibitors | shares compounds with tim23-1 inh | S. cerevisiae tim23-1 growth, BacTiter-Glo luminescence, 24 h | inhibition, % at 20 µM | actives 83% (n = 4,400);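 active = inhibition above about 39% in either of two replicate wells at 20 µM, limit read from the data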;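 note: temperature-sensitive tim23-1 mutant grown at 25 °C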
Mdm2-MdmX conf: human Mdm2/MdmX binding inhibition, confirmed; shares compounds with Mdm2 MdmX PPI; luminescent assay; inhibition, % at 8 µM; actives 55% (n = 10,000); in the data active = inhibition above about 40%
Full FLuc ctr: inhibits full-length luciferase, flagging false Mdm2/MdmX hits | shares compounds with Mdm2 MdmX PPI | SaOS-2 full-length luciferase counterscreen, luminescence | inhibition, % at 8 µM | actives 77% (n = 6,200) | AID 504607;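 active = mean inhibition at 8 µM reaching about 37%, which flags the compound as non-specific, limit read from the data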;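 note: p53-null SaOS-2 cells with luciferase driven by a doxycycline-inducible promoter; compound on cells about two nights before reading with doxycycline added after day one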
Hits are given with their value; - = inactive; . = no result given.

SMILES | TIM10 inh | MPTP block | tim23-1 inh | Mdm2 MdmX PPI | tim10-1 inh | tim10-1 conf | Mdm2-MdmX conf | Full FLuc ctr | others
CC12CCC(C(=O)N(CSC(=S)N/N=C\c3ccccc3O)C1=O)C2(C)C (stereo unspecified) | 44 | - | 66 | - | 47 | - | . | . | TIM10 conf=38;tim23-1 confirm=57
C[C@@H]1CN([C@H](C)CO)C(=O)CCCn2cc(nn2)CO[C@H]1CN(C)S(=O)(=O)c1ccccc1 | . | - | . | . | . | . | . | .
CC1Sc2ccc(S(=O)(=O)N3CCC(C(=O)NCc4ccc(Cl)cc4)CC3)cc2NC1=O (stereo unspecified) | - | - | - | - | - | . | . | .
COc1cccc(C(=O)O/N=C(\N)Cc2ccc(Cl)cc2)c1 | 85.1 | - | 58.1 | - | 52.8 | - | . | . | TIM10 conf=-;tim23-1 confirm=42.6
c1cc(C2CCCCC2)ccc1Oc1nc(N2CCOCC2)nc(N2CCOCC2)n1 | 52.4 | - | - | 62.7 | 43.7 | - | - | . | TIM10 conf=32.6
CCc1ccc2c(c1)C1(NN=C(c3ccc(C)cc3)S1)C(=O)N2 (stereo unspecified) | 40 | - | 83 | 74 | 92 | 88 | 68 | 63 | TIM10 conf=-;tim23-1 confirm=81
N/C(=N\NC(=O)c1ccc(F)cc1)c1cc2ccccc2oc1=O | - | - | - | - | - | . | . | .
CC1=C(C(=O)N2CCOCC2)CC(CC(=O)NC2CCCCC2)C(=O)N1Cc1ccc(F)cc1 (stereo unspecified) | . | - | . | . | . | . | . | .
CCOc1ccccc1NC(=O)c1nc(S(=O)(=O)Cc2ccccc2)ncc1Cl | - | - | 78.2 | 97.1 | 59.4 | 40.8 | 96.8 | - | tim23-1 confirm=74.5
CC(=O)NC1=NN(C(C)=O)C(C)(c2ccc3ccccc3c2)S1 (stereo unspecified) | - | - | - | - | - | . | . | .
O=S(=O)(c1ccc(NC(=S)NN=C(Cc2ccccc2)Cc2ccccc2)cc1)N1CCOCC1 | - | - | - | - | - | . | . | .
O=C(NNc1nc2ccc(Cl)cc2s1)c1cc(-c2cccs2)nc2ccccc12 | - | - | 51.6 | 52.7 | 50.5 | 34.6 | 62.0 | 61.0 | tim23-1 confirm=54.3
O=C(/C=C/c1cccc(Cl)c1)c1nc2ccccc2[nH]1 | 57.8 | - | - | 92.2 | 50.1 | 40.7 | - | . | TIM10 conf=62.8
CCC(C)(C)c1ccc(OCCCC[n+]2ccc(C)cc2)c(C(C)(C)CC)c1 | - | . | 60.3 | 98.5 | 41.8 | - | 97.2 | 53.4 | tim23-1 confirm=38.5
N/C(=N\OC(=O)c1cccc2ccccc12)c1ccncc1 | - | - | - | 51.1 | 48.9 | 39.5 | - | .
N#CC1=C(N)OC2=C(CC/C2=C\c2ccccc2)C1c1ccccc1 (stereo unspecified) | - | - | - | - | - | . | . | .
COc1ccc(/C=C2\COc3ccccc3C2=O)cc1OC | 50 | - | 70 | - | 57 | 57 | . | . | TIM10 conf=-;tim23-1 confirm=58
OCCc1ccc(NCCc2cccs2)cc1 | . | - | . | . | . | . | . | .
C=C1C(=O)OC2C=C(CO)C3OC3C3OC3(C)CC(OC(=O)/C(=C/C)COC(C)=O)C12 (stereo unspecified) | . | - | . | . | . | . | . | .
Cc1ccc(NC(=O)c2nc(S(=O)(=O)Cc3ccccc3C)ncc2Cl)cc1C | - | - | 67.5 | 100.2 | 42.0 | - | 70.3 | 52.1 | tim23-1 confirm=59.5
CCOc1cc(CNCCSc2nnnn2C)cc(Br)c1OCc1ccccc1 | - | - | - | - | - | . | . | .
COc1cccc(-c2nn(C)c3sc(C(=O)NCc4ccccn4)cc23)c1 | - | - | - | 55 | 45 | - | 41 | 77
Cc1nc(N2CCN(c3ccccc3O)CC2)c2c(-c3ccccc3)csc2n1 | - | - | 50.6 | 52.4 | 42.3 | 31.5 | 55.1 | 59.1 | tim23-1 confirm=48.2
C[C@@H]1CN([C@H](C)CO)C(=O)CCCn2cc(nn2)CO[C@H]1CN(C)S(=O)(=O)c1cccc(F)c1 | . | - | . | . | . | . | . | .
Oc1ccc2ccccc2c1N=Nc1ccccn1 | - | - | 52.4 | 63.4 | 51.8 | 45.9 | 74.1 | - | tim23-1 confirm=58.8
SMILES | TIM10 inh | MPTP block | tim23-1 inh | Mdm2 MdmX PPI | tim10-1 inh | tim10-1 conf | Mdm2-MdmX conf | Full FLuc ctr | others
COC(=O)[C@@H]1[C@@H](C#N)C2(c3ccccc3-c3ccccc32)N(c2ccc(Cl)cc2)N1C#N | 44 | - | 58 | 60 | 50 | 36 | 50 | - | TIM10 conf=-;tim23-1 confirm=63
CCOC(=O)Cc1ccc(Nc2nc3cc(-c4sccc4C)sc3c(=O)n2C)cc1 | . | - | . | . | . | . | . | .
C=C1CCC[C@]2(C)C[C@H]3OC(=O)C(CN(Cc4ccc(OC)c(OC)c4)CC(C)O)[C@H]3CC12 (stereo partly specified) | 44 | - | - | 68 | 43 | 40 | 48 | 40 | TIM10 conf=46
CCCOc1ccc(C(=O)NNC(=S)NC(=O)c2cccs2)cc1 | - | - | - | 60 | 48 | - | - | .
O=C(Nc1nnc([C@@H]2C[C@H](O)[C@@H](CO)O2)s1)Nc1cccc2c1CCCC2 | . | - | . | . | . | . | . | .
Cc1cccc(NC(=O)CSc2nc3ccccc3nc2N2CC(C)OC(C)C2)c1 (stereo unspecified) | - | - | - | - | - | . | . | .
Cc1ccc2[nH]c3c(c2c1)CN(C(=O)CN1CCN(C(=O)c2ccco2)CC1)CC3 | - | . | - | - | - | . | . | .
Cc1cccc(N2CCN(C(=O)c3ccc(Cl)c(S(=O)(=O)NCc4ccco4)c3)CC2)c1C | 50 | - | - | 70 | 45 | 39 | 74 | 42 | TIM10 conf=40
COc1ccc(C)c2sc(N(CCN(C)C)C(=O)c3cccc(N4C(=O)CCC4=O)c3)nc12 | - | - | - | - | - | . | . | .
CN(C(=O)c1cc2c(cc1Br)OCO2)c1cccc2ccccc12 | . | - | . | . | . | . | . | .
N/C(=N\OC(=O)c1cccc2ccccc12)c1ccc(Br)cc1 | 69.1 | - | 63.4 | 98.3 | 66.5 | 61.0 | 79.8 | 93.6 | TIM10 conf=69.1;tim23-1 confirm=68.3
COc1cc2nc(SCc3ccc(F)cc3)n(Cc3cccs3)c(=N)c2cc1OC | - | - | - | - | - | . | . | .
CC(=O)Nc1cncc(-c2cnn(CC(C)C)c2)n1 | . | - | . | . | . | . | . | .
COCCN(C(=O)Cc1cccs1)C(C(=O)NCc1ccc(OC)cc1)c1ccc(OC)cc1 (stereo unspecified) | - | - | - | - | - | . | . | .
Cc1cc(C)nc(S/C=C/C(=O)c2ccc(F)cc2)n1 | 48 | . | 56 | 101 | 41 | - | - | . | TIM10 conf=39;tim23-1 confirm=46
COc1ccc(-c2[nH]ncc2N=Nc2ccccc2)cc1 | - | - | - | 66 | 58 | 37 | 58 | 85
O=[N+]([O-])c1ccc(CSc2ccc(S(=O)(=O)N3CCOCC3)cn2)cc1 | - | - | - | - | - | . | . | .
CCC(=O)NC(c1ccc(Cl)cc1Cl)c1ccc2cccnc2c1O (stereo unspecified) | - | - | 61 | 78 | 48 | - | 87 | - | tim23-1 confirm=52
CCCn1c(NC(=O)c2cccc(S(=O)(=O)N3CCCC3)c2)nc2ccccc21 | - | - | 50.3 | 93.3 | 40.9 | - | 75.8 | 57.4 | tim23-1 confirm=57.9
O=C(/C=C/c1cccc(Cl)c1)Nc1ncccn1 | - | - | - | - | - | . | . | .
